From ChEMBL document CHEMBL3988442, “University of Dundee, Small-Polar-MMV Screening Library” (2021)
“And” between values parts separate entries of the source, which are not always exact repeats. Equal entries are not always repeated. Screen size: about 34,000 compounds; about 290 (0.85%) showed an effect of 50% or more. For the sample, strong results were picked, then their nearest neighbours and some compounds at random.

Test system: Plasmodium falciparum
Assay: Plasmodium falciparum sporozoite viability assay
Type: functional, organism-based
Design: scale not given: in the data most compounds retested in dose-response had high values

## CC(C)N(Cc1nc(-c2cccs2)no1)CC1CCC(=O)N1 (centres undefined)
  Percent Effect: 3.846%

## CCNC(=O)NCCc1csc(N2CCCC2)n1
  Percent Effect: -15.2%

## CC(C)(C)c1ncc(C(=O)NCCSc2ccccn2)c(O)n1
10000 µM
  Percent Effect: 98% and 98.19%

## CCCn1cc(NC(=O)c2ccc(S(C)(=O)=O)cc2)ccc1=O
  Percent Effect: -6.389%

## CCc1n[nH]c(C2CN(Cc3nnc(C4CC4)o3)CCO2)n1 (centres undefined)
  Percent Effect: 4.502%

## Cc1ccn(CCC(=O)N2CCCC(Cc3cccnc3)C2)n1 (centres undefined)
  Percent Effect: 1.172%

## CCC(=O)N1CCCC(c2nc(N(C)C)ncc2-c2ccc(F)cc2)C1 (centres undefined)
  Percent Effect: 2.091%

## CSc1cc2c(cc1NC(=O)NCCn1ccnc1)OCCO2
10000 µM
  Percent Effect: 101.5% and 100.4% and 104.7%

## Cc1cc(C(=O)N2CCc3nnc(N)cc3C2)c(C)n1-c1cccnc1
10 mM as filed; unlikely as a test dose
  Percent Effect: -13.69% and -18.44% and -9.069%

## O=C1NCCN1C1CCN(CCOc2cccc3ccccc23)CC1
  Percent Effect: 0.4468%

## CSc1cc2c(cc1NC(=O)NCC(=O)N(C)C)OCCO2
10000 µM
  Percent Effect: -16.92% and -17.04% and -26.51%

## Cl.Cn1ncc2c1CCCC2NCc1cc(Br)cs1 (centres undefined)
10 mM as filed; unlikely as a test dose
  Percent Effect: 6.252% and 7.152% and 13.18%

## Cc1ccc(NC(=O)Cn2cc(I)cn2)cc1
10 mM as filed; unlikely as a test dose
  Percent Effect: -17.48% and -21.7% and -14.78%

## CNc1nc(N2C[C@H](NC(=O)CCOC)[C@@H](C3CC3)C2)nc2c1CCC2
10 mM as filed; unlikely as a test dose
  Percent Effect: -17.73% and -19.53%

## O=C(Nc1cc(C2CCOCC2)[nH]n1)c1cc[nH]n1
  Percent Effect: -6.094%

## CCc1nc(CN2CCCC(N(C)Cc3cnn(C)c3)C2)no1 (centres undefined)
  Percent Effect: -6.257%

## O=C(Nc1ccc(N2CCCC2)nc1)N1CCc2sccc2C1
10000 µM
  Percent Effect: -10.47% and -0.9103% and 2.706%

## O=C(C1=CCCC1)N1C[C@@H]2COC[C@]2(COc2ncccc2F)C1.O=C(O)C(F)(F)F
  Percent Effect: 10.29%

## CC(C)c1cc(C(=O)NCCn2nc3ccccn3c2=O)n[nH]1
  Percent Effect: -7.561%

## c1csc(-c2noc(CN3CCCC3Cn3cccn3)n2)c1 (centres undefined)
10 mM as filed; unlikely as a test dose
  Percent Effect: -21.92% and -8.385% and -5.28%

## COc1cccc(-n2c(C)cc(C(=O)NC(C)(C)C(N)=O)c2C)c1
  Percent Effect: 5.357%

## Cn1ccnc1CN1CCN(CC(=O)NCc2cccs2)CC1
  Percent Effect: 11.24%

## O=C(CCn1cc(Cl)cn1)Nc1ccc2c(c1)OCCO2
10 mM as filed; unlikely as a test dose
  Percent Effect: 65.57% and 50.96%

## OC(COCc1ccccc1)CN1CCC(c2ccn[nH]2)CC1 (centres undefined)
  Percent Effect: 8.709%

## CC(=O)N1CCCN(C(=O)NCc2ccc(-c3ccn[nH]3)cc2)CC1
  Percent Effect: 9.841%

## Cn1cc(C(=O)N2C[C@@H]3CN(S(C)(=O)=O)CCO[C@@H]3C2)cn1
  Percent Effect: -2.6%

## Cc1cccc(CN2C[C@@H]3CN(C(=O)C4CC=CC4)C[C@@H]3C2=O)n1
  Percent Effect: -3.24%

## CCC(=O)N1CCC(Cc2ccccc2-c2cccc(C)c2)(C(N)=O)C1 (centres undefined)
  Percent Effect: 2.181%

## Cn1cc(-c2cnc(N3CCOCC3)nc2)cc1C(=O)N1CCOCC1
10000 µM
  Percent Effect: -17.52% and -24.5% and -14.42%

## COCCNC(=O)Nc1cc2c(cc1SC)OCCO2
10000 µM
  Percent Effect: 98.06% and 101.8% and 101.9%

## CC(c1ccncn1)N(C)Cc1cc2cc3c(cc2[nH]c1=O)OCO3 (centres undefined)
10 mM as filed; unlikely as a test dose
  Percent Effect: 36.77% and 42.23% and 61.28%

## CCOCC1CN(C(=O)c2cscn2)Cc2cnn(CC3CC3)c21 (centres undefined)
  Percent Effect: 11.53%

## Cc1noc(C)c1CCC(=O)NCC1(O)CCN(c2ccccn2)C1 (centres undefined)
  Percent Effect: 8.46%

## O=C(Cn1cc(Cl)cn1)Nc1ccc2c(c1)OCCCO2
10 mM as filed; unlikely as a test dose
  Percent Effect: -49.11% and -46.89%

## Cc1n[nH]c(C)c1CC(=O)NCc1ccccc1Cl
  Percent Effect: -5.904%

## Cc1cc2nc(SCC(=O)N3CCCCC3)n(C)c(=O)c2[nH]1
  Percent Effect: 16.8%

## CC(=O)N1CCCC(Cc2cncc(Br)c2)C1 (centres undefined)
  Percent Effect: 6.529%

## CS(=O)(=O)NCc1cc(-c2cc(F)cc(F)c2)nc(N2CCCC2)n1
  Percent Effect: 13.63%

## OC1CCN(c2ccc(CNc3nc4ccccc4s3)cc2F)CC1
10 mM as filed; unlikely as a test dose
  Percent Effect: 62.02% and 41.95% and 71.05%

## CN(C)C(=O)CN1CCC2(CC1)CN(S(C)(=O)=O)Cc1ccccc1O2
  Percent Effect: -23.82%

## Cc1cncnc1C1CCN(CC2CC2)CC1
  Percent Effect: 1.471%

## CNc1nc2c(s1)C(=O)CN(C(=O)[C@@H](N)Cc1cccc(OC)c1)C2
  Percent Effect: -10.92%

## Cc1cccc2sc(NC(=O)CN3CCCC(O)(CO)C3)nc12 (centres undefined)
10 mM as filed; unlikely as a test dose
  Percent Effect: -25.02% and -31.47%

## COc1ccc(C2CNCCN2C(=O)c2cccc3ncccc23)cc1 (centres undefined)
  Percent Effect: 4.068%

## Cc1ccnc(NCCNC(=O)CCNC(=O)c2ccccc2F)c1
10 mM as filed; unlikely as a test dose
  Percent Effect: 3.593% and 6.463%

## Cc1ccc(C2(C(=O)NCCCn3cccn3)CCOCC2)cc1
10000 µM
  Percent Effect: -25.15% and -19.39%

## CC(=O)Nc1ncc(S(=O)(=O)Nc2ccc(C)cc2)s1
10 mM as filed; unlikely as a test dose
  Percent Effect: -23.3% and -22.01%

## CC(C)(C)CC1CCCN1Cc1nc(-c2ccco2)no1 (centres undefined)
10 mM as filed; unlikely as a test dose
  Percent Effect: 58.36% and 65.06%

## COc1ccccc1CNC(Cc1cccs1)c1nc(C)cs1.Cl (centres undefined)
  Percent Effect: -2.216%

## COc1cc(F)c(NCc2nc3ccccc3n2C)cc1OC
10 mM as filed; unlikely as a test dose
  Percent Effect: 61.41% and 85.71% and 92.05%

## CS(=O)(=O)CCCNC(=O)Nc1sc2ccccc2c1Cl
10 mM as filed; unlikely as a test dose
  Percent Effect: -22.09% and -10.77% and -17.84%

## COCCN(C)C(=O)Nc1cc2c(cc1SC)OCCO2
10000 µM
  Percent Effect: -20.76% and -19.13%

## Cc1cc(C)c(S(=O)(=O)NCCC(=O)NCc2ccoc2)c(C)c1
  Percent Effect: -16.91%

## COc1ccc2cc(C(=O)N3CCCC(n4ccnc4C)C3)[nH]c2c1 (centres undefined)
  Percent Effect: -4.765%

## COc1cccc(-n2nnc(C(=O)N3CCN(C(C)=O)CC3)c2C)c1
  Percent Effect: 6.024%

## Cc1ccc(C(=O)NCC(O)c2cccc(F)c2)c(=O)[nH]1 (centres undefined)
  Percent Effect: -4.578%

## CCn1c(C)nc2cc(NC(=O)CC3CCCCO3)ccc21 (centres undefined)
10 mM as filed; unlikely as a test dose
  Percent Effect: 43.93% and 40.46% and 65.03%

## Cc1cc(C)n(CC2CN(Cc3nc4ccccc4s3)CCO2)n1 (centres undefined)
10 mM as filed; unlikely as a test dose
  Percent Effect: 66.96% and 52.93% and 45.91%

## Cc1cnn(CC2CCCN2CC(=O)Nc2nc(C)cs2)c1 (centres undefined)
  Percent Effect: 7.289%

## O=C(Nc1ccc(N2CCCC2)nc1)N1CCc2ccccc2C1
10000 µM
  Percent Effect: 79.37% and 82.46% and 84.57%

## CCOCC1CCCN(C(=O)NCc2ccc(-c3ccn[nH]3)cc2)C1 (centres undefined)
  Percent Effect: 14.81%

## CCn1c(N)nc2cc(C(=O)NCCc3ccccc3F)cnc21
10 mM as filed; unlikely as a test dose
  Percent Effect: 83.82% and 65.98%

## Cc1ccc(CCNC(=O)Nc2cc(C(F)(F)F)c[nH]c2=O)o1
  Percent Effect: -6.166%

## CSc1cc2c(cc1NC(=O)NCc1ccncc1)OCCO2
10000 µM
  Percent Effect: -14.95% and -16.58%
